# Assay outcomes deposited in PubChem BioAssay by Broad Institute.
# Most compounds without a hit are left out; they make up all but 1.5% or so of the library.
# RAD52 inh = RAD52 DNA annealing inhibitors, primary screen, biochemical, FRET, single point, set 2; DNA repair protein RAD52 homolog (Homo sapiens), P43351; recombinant RAD52 DNA annealing, FRET fluorescence; actives 0.46% (n = 360,000); AID 651710, 2012; inhibition, % at 18.7 µM;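 active = every replicate showing at least 50% inhibition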
# Target sequence (P43351 whole entry, looked up): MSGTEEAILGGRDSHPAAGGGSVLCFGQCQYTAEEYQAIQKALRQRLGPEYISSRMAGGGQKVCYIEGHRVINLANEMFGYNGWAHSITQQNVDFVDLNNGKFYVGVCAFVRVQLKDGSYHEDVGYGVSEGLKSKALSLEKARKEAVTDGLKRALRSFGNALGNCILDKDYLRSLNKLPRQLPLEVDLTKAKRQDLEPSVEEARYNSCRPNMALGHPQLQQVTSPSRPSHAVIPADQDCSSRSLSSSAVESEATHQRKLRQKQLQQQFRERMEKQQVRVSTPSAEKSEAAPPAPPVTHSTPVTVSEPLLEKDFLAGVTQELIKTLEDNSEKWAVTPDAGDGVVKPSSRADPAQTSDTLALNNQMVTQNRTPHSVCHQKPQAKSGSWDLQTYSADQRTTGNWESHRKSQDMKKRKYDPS
# CFTR F508del cor = F508del CFTR correction, initial screen, CFBE line, single point. CFBE cells, YFP halide quenching; stimulated with forskolin plus potentiator P3; % fluorescence drop versus neutral controls. activity (quench increase), % at 7.58 µM. actives 0.36% (n = 350,000). AID 720511, 2013;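 active = mean added fluorescence quench of at least 8% versus neutral control, with both replicates also reaching 8%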;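 also: cells transiently co-express mutant CFTR-F508del with the halide-sensitive YFP; corrector assay measuring rescue of mutant channel to the surface after 24 h compound exposure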
# Glyco luc inh = increase of ERlucT glycosylation luciferase signal, primary screen, N-linked glycosylation inhibitor project, D54 ERlucT cells, luminescence, set 2 | D54 ERlucT glycosylation luciferase reporter, 24 h; percent of 100 nM tunicamycin response | reporter increase, % at 12.5 µM | actives 0.23% (n = 360,000);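 active = mean luciferase reporter signal, scaled so untreated is 0 and the glycosylation-blocking control 100, at or above a set limit in every replicate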;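 also: luciferase carries N-glycosylation sites so blocking glycosylation raises the light; 0% = median of neutral control wells and 100% = median of 100 nM tunicamycin wells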
# dFosB act = activators of delta FosB homodimer, primary screen, biochemical, fluorescence polarization, TAMRA-CDK5 oligo, single point | activation, % at 25 µM | AID 493131, 2011 | actives 0.99% (n = 340,000) | purified delta FosB; percent of positive-control signal above neutral wells | Protein FosB (Mus musculus), P13346;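 active = mean activation above about 17%, with every replicate also reaching it, limit read from the data, passing the limit was not always enough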
# PvdQ acylase = P. aeruginosa PvdQ acylase inhibitors, primary screen, biochemical, fluorescence, plate reader and imaging, single point; PvdQ acylase [Pseudomonas aeruginosa LESB58]; purified PvdQ acylase; actives 0.063% (n = 340,000); inhibition, % at 10 µM; in the data active = inhibition above about 30%, passing the limit was not always enough;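 also: 0% = vehicle neutral wells and 100% = reference inhibitor wells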
# RAD54 inh = inhibitors of human RAD54 branch migration, primary screen, biochemical, fluorescence, single point | DNA repair and recombination protein RAD54-like (Homo sapiens), Q92698 | RAD54 Holliday junction branch migration, FAM/BHQ fluorescence | inhibition, % at 10.4 µM | actives 0.14% (n = 360,000) | AID 602329, 2012;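 active = mean normalized replicate activity at least 40 and at least half of replicates scoring 40 or more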;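 also: 0% = median of neutral control wells and 100% = median of positive control wells; inhibitors cause a drop in the FAM fluorescence signal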
# Numbers without * were called inactive; ? = inconclusive; . = no result shown.
SMILES,RAD52 inh,CFTR F508del cor,Glyco luc inh,dFosB act,PvdQ acylase,RAD54 inh
CO[C@H]1CN(C)C(=O)c2ccc(NC(=O)Nc3cc(F)ccc3F)cc2OC[C@H](C)N(C(=O)c2cnccn2)C[C@@H]1C,2,1,.,.,.,-9
COc1ccc(C2Nc3ccc4ccccc4c3-c3c2c(=O)oc2ccccc32)cc1 (stereo unspecified),.,.,109*,?,6,1
CC(Nc1nc(-c2cccnc2)nc2ccccc12)c1ccccc1 (stereo unspecified),-15,1,38*,.,.,-1
O=C1N[C@H]2CC=C[C@H]2N(Cc2cccs2)c2ccccc21,-8,-1,54*,6,-7,-6
O=C(Nc1ccccc1)N1C[C@H]2[C@@H](c3ccccc31)[C@H](CO)N2C(=O)c1ccccn1,1,11*,.,.,.,-1
Cc1ccc(-n2c(C)c3c(C)nnc(C)c3c2C)cc1N,43,-1,3,10,-7,5
CN(C)CC#Cc1ccc([C@@H]2[C@@H](CO)N3CCCCN(C(=O)Nc4ccccc4F)C[C@@H]23)cc1,54*,-1,.,.,.,-13
CCn1c(=S)[nH]c2sc3c(c2c1=O)CCCC3,-31,6,-3,2,-2,0
CCOc1cc(-c2c(C#N)c(N)nc3c2CCc2ccccc2-3)ccc1O,.,.,46*,-6,-12,.
O=C(NCCc1ccccc1)c1cc(-c2ccco2)on1,-8,-2,48*,-2,-17,3
Cn1cc(/C=N/NC(=O)c2cccc([N+](=O)[O-])c2)c2ccccc21,.,.,0,8,-11,-2
CCC[C@@H](CN1CCC[C@H]1CN1C(N)=NC[C@@H]1Cc1ccccc1)N1C[C@@H](Cc2ccccc2)N(CCc2ccc(Cl)c(Cl)c2)C1=N,56*,-1,2,7,-24,19
COc1ccc2c(c1OC)c(=O)n1c3ccc(OC(C)C(=O)NCCCN4CCOCC4)cc3c3ccnc2c31 (stereo unspecified),.,.,9,-36,-4,73*
CC(C)CC#Cc1cnc2c(c1)C(=O)N([C@@H](C)CO)C[C@H](C)[C@@H](CN(C)C(=O)Nc1ccccc1F)O2,-10,3,.,.,.,4
OC(CNc1ccnc2cc(Cl)ccc12)CNC1CCCCC1 (stereo unspecified),45,.,-8,26*,0,.
Cc1cc2c(cc(C(=O)OC(C)C(=O)NCc3ccc(F)cc3)n2C)o1 (stereo unspecified),-6,29*,1,-4,3,6
COc1ccc(S(=O)(=O)Nc2ccc3c(c2)CC(=O)N([C@@H](C)CO)C[C@@H](C)[C@H](CN(C)CC2CCCCC2)O3)cc1,5,0,.,.,.,5
COc1ccc(/C=N/n2cnc3c([nH]c4ccc(F)cc43)c2=O)cc1CN1CCCC1,-25,0,-8,-20,-12,.
O=C(O)CCc1nc(-c2ccc(Cl)cc2)no1,.,.,1,0,36*,.
Cc1ccccc1NC(=O)Cn1nc(C(=O)O)c2ccccc2c1=O,-9,1,1,-4,-18,2
O=C(Cn1nc(C(=O)O)c2ccccc2c1=O)Nc1cccc(S(=O)(=O)N2CCOCC2)c1,5,-2,-1,-19,-15,-3
CCCNC(=O)N1CC2(CN(C(=O)C3CCCCC3)C2)c2c([nH]c3cc(OC)ccc23)[C@H]1CO,0,-1,.,.,.,.
CCCN(C)C[C@H]1Oc2cc(C#Cc3cccc(OC)c3)ccc2S(=O)(=O)N([C@H](C)CO)C[C@H]1C,.,0,.,.,.,.
Nc1nc(CN2CCCCCC2)nc(Nc2ccccc2)n1,.,.,0,-4,-13,1
C[C@@H]1CCCCO[C@H](CN(C)CC2CC2)[C@H](C)CN([C@@H](C)CO)C(=O)c2cc(NC(=O)c3ccncc3)ccc2O1,25,-1,.,.,.,0
CC=Cc1ccc2n(c1=O)C[C@H]1[C@H](CO)[C@@H](C(=O)NCc3ccccn3)[C@@H]2N1CCC (mixture of isomers),96*,2,.,.,.,8
